Screens from PubChem BioAssay.
Hits are enriched below; roughly 5.7% of the tested compounds scored in any of these assays.
rCAG binder = molecules binding r(CAG) RNA repeats; r(CAG) RNA repeat, TO-PRO-1 dye displacement fluorescence; inhibition, % at 3 µM; 370,000 compounds, 1.3% hits;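 active means inhibition above the plate cutoff, the mean of all test compounds on that plate plus 3 SD, cut at about 35% in these data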;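 further: 0% = DMSO alone and 100% = 100 µM mitoxantrone as full dye displacement; higher means more dye released from RNA so lower well fluorescence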
Myeloid diff 2 = myeloid differentiation induction | ER-HoxA9 myeloid progenitors, lysozyme-GFP differentiation, flow cytometry | 360,000 compounds, 1% hits | AID 624256 | calls only at 10 µM;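 active means normalized GFP-positive differentiation at or above the plate's own cutoff, the solvent-only control mean plus 3 SD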;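 further: cells exposed to compound for four days before flow analysis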
GRIN3A LBD mod = modulates the human NR3A ligand-binding domain; NR3A LBD differential scanning fluorimetry, Tm shift; 0% = protein alone, 100% = glycine-bound protein; AID 1259313; 340,000 compounds, 2.5% hits; Tm shift relative to glycine control, % at 25 µM;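 active means melting temperature shift of at least 10% of the positive control shift, at one fixed dose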
MPTP inh = permeability transition pore inhibition; isolated mouse mitochondria, Ca2+ swelling absorbance, 30 min; inhibition, % at 10 µM; 360,000 compounds, 1.4% hits; AID 602449;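 active means inhibition of 50% or more, scaled per plate between neutral and stimulator controls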;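 further: 0% = DMSO wells given calcium and 100% = 1 mM EGTA wells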
FAS TE block = blocks the thioesterase domain of human fatty acid synthase; recombinant FAS-TE, OMFH fluorogenic substrate, fluorescence endpoint; inhibition, % at 15 µM; 360,000 compounds, 0.67% hits; P49327; AID 602261;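 active means compounds whose normalised, plate-corrected inhibition of enzyme fluorescence in the single-dose primary screen is 50% or more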;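 further: 0% = DMSO with enzyme and 100% = substrate without enzyme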
Rh123 counter = Rhodamine 123 counter-screen of mitochondrial pore hits. shares compounds with MPTP inh. isolated mitochondria, membrane potential, Rhodamine 123 fluorescence. inhibition, % at 10 µM. 5,000 compounds, 78% hits. AID 624504; in the data active means inhibition above about 22%;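 further: 0% = DMSO vehicle and 100% = positive control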
MPTP swell DR = dose response confirmation of mitochondrial permeability transition pore inhibitors. shares compounds with MPTP inh. IC50, µM. isolated mitochondria swelling, absorbance. 780 compounds, 58% hits; in the data active means IC50 below about 20 µM
MPTP counter DR = MPTP inhibitor counter-screen activity, dose response. shares compounds with MPTP inh. isolated mitochondria counterscreen, fluorescence read-out. IC50, µM. 780 compounds, 49% hits; in the data active means IC50 below about 80 µM
* hit, by the source's call.

Screening COc1cc(S(=O)(=O)NCc2ccccn2)ccc1Cl returned rCAG binder -0.8, Myeloid diff 2 inactive, GRIN3A LBD mod 4.3, MPTP inh 0.6 and FAS TE block -1.7.
For C/C(=C\c1ccccc1)C(=O)Nc1nc2ccc([N+](=O)[O-])cc2s1 the results were rCAG binder 3.9, Myeloid diff 2 inactive, GRIN3A LBD mod 9.7, MPTP inh 53.4*, FAS TE block -9.5 and Rh123 counter 65.6*.
Screening COc1ccc(CNC(=O)c2cccc3c(-c4cccc(C(N)=O)c4)coc23)cc1OC returned rCAG binder 4.1, Myeloid diff 2 inactive, MPTP inh 85.6*, FAS TE block -6.9 and Rh123 counter 83.0*.
Screening Cc1cccc(NC(=O)CNC(=O)Cc2ccc(S(=O)(=O)N3CCOCC3)s2)c1C returned rCAG binder 10.4, Myeloid diff 2 inactive, GRIN3A LBD mod 0.6, MPTP inh 0.0 and FAS TE block -5.5.
Screening Cc1ccc(NC(=O)CSc2nc3[nH]c(=O)cc(O)c3s2)c(Br)c1 returned rCAG binder 26.9, Myeloid diff 2 inactive, GRIN3A LBD mod 1.2, MPTP inh -1.1 and FAS TE block 1.3.
Screening O=C(NNc1cccc(Cl)n1)Nc1cccc(C(F)(F)F)c1 returned rCAG binder 7.6, Myeloid diff 2 inactive, GRIN3A LBD mod -2.7, MPTP inh 70.4*, FAS TE block 15.2 and Rh123 counter 72.0*.
Screening Cc1ccc(S(=O)(=O)N2[C@@H](c3cccc(C)c3)C(C(=O)O)=C[C@H]2C(C)(C)C)cc1 returned rCAG binder 27.5, Myeloid diff 2 inactive, GRIN3A LBD mod 2.2, MPTP inh 1.4 and FAS TE block -5.5.
For Cc1ccc(-n2cnc3c(sc4nc(N5CCOCC5)c5c(c43)CCCC5)c2=O)cc1 the results were rCAG binder -3.3, Myeloid diff 2 inactive, GRIN3A LBD mod 2.5, MPTP inh 3.6 and FAS TE block 49.9.
Screening COc1ccc(C2=CC(=O)N(Nc3ccccc3)C2=O)cc1 returned rCAG binder 4.8, Myeloid diff 2 inactive, GRIN3A LBD mod 0.2, MPTP inh 61.3*, FAS TE block 2.8 and Rh123 counter -8.0.
For O=C(NC1CCCCCC1)c1cc(-c2ccccn2)nc2ccccc12 the results were rCAG binder -5.0, Myeloid diff 2 inactive, GRIN3A LBD mod 0.3, MPTP inh 0.5 and FAS TE block -2.5.
Screening CC(C)c1cccc(C(C)C)c1NC(=O)CN(C)C1CCS(=O)(=O)C1 (stereo not drawn) returned rCAG binder -2.1, Myeloid diff 2 inactive, GRIN3A LBD mod -1.2, MPTP inh -3.5 and FAS TE block -6.9.
`COc1ccccc1NS(=O)(=O)c1cc(NC(=O)c2cc(F)c(F)c(F)c2F)ccc1N1CCOCC1` gave rCAG binder 10.1, Myeloid diff 2 inactive, GRIN3A LBD mod -0.8, MPTP inh 2.3 and FAS TE block 38.9.
`CCOc1ccc(-c2cc(C(C)=O)c3n(c2=O)CCC3)cc1` gave rCAG binder 4.1.
Cc1nc2ccccn2c1C(=O)CSc1ccc(Cl)cc1Cl was read as rCAG binder -1.8, Myeloid diff 2 inactive, GRIN3A LBD mod -7.5, MPTP inh 72.3*, FAS TE block 9.7 and Rh123 counter 4.0.
Screening CCOc1ccccc1N(CC)C(=O)c1cc2c(s1)-c1ccccc1S(=O)(=O)C2 returned rCAG binder 1.8, Myeloid diff 2 inactive, MPTP inh 1.0 and FAS TE block 22.8.
O=[N+]([O-])c1cc(-c2n[nH]c(-c3ccccc3)n2)cc([N+](=O)[O-])c1 was read as rCAG binder 3.9, Myeloid diff 2 inactive, GRIN3A LBD mod 26.9*, MPTP inh 71.9*, FAS TE block 15.9, Rh123 counter 8.8, MPTP swell DR 19.8* and MPTP counter DR <2.5*.
CC(C)C[C@H]1CNC(=S)N1CC1CCCN1C[C@H](Cc1ccc(O)cc1)N1C[C@H](Cc2ccccc2)N(CC2CCCCC2)C1=S (stereo partly drawn) was read as rCAG binder 15.6, Myeloid diff 2 inactive, GRIN3A LBD mod 6.6, MPTP inh -0.2 and FAS TE block -77.8.
Screening CCN1/C(=C/c2ccc3cc(C)ccc3[n+]2CC)Sc2cc(C)c(C)cc21 returned rCAG binder -8.8, GRIN3A LBD mod -0.6, MPTP inh 105.9*, FAS TE block -38.9 and Rh123 counter 93.5*.
Screening COc1ccc(C(=O)N2CCN(Cc3ccccc3)CC2)cc1[N+](=O)[O-] returned rCAG binder -4.6, Myeloid diff 2 inactive, GRIN3A LBD mod -3.2, MPTP inh 0.4 and FAS TE block 0.9.
COc1ccc(-n2nc(C(=O)c3cccs3)cc(-c3nc4ccccc4[nH]3)c2=N)cc1 was read as rCAG binder 7.0, Myeloid diff 2 active, GRIN3A LBD mod -0.8, MPTP inh 78.0*, FAS TE block -2.2 and Rh123 counter -4.2.
`CCc1ccc(O)c(CNCCNCc2cc(CC)ccc2O)c1` gave rCAG binder 2.5, Myeloid diff 2 inactive, GRIN3A LBD mod 0.7, MPTP inh 95.4*, FAS TE block -15.9 and Rh123 counter 3.6.
For N#CCCN(C(=O)CSc1nc2nc(-c3cccs3)cc(C(F)(F)F)c2c(=O)[nH]1)c1ccccc1 the results were rCAG binder 2.9, Myeloid diff 2 inactive, GRIN3A LBD mod -5.5, MPTP inh 6.9 and FAS TE block -1.0.
Screening FC(F)(F)c1cccc(NC(=S)NCc2ccc(Cl)cc2)c1 returned rCAG binder 4.9, Myeloid diff 2 inactive, GRIN3A LBD mod 20.2*, MPTP inh 78.4*, FAS TE block 33.8 and Rh123 counter 88.4*.
For O=c1c2c3c(sc2nc(NCCO)n1Cc1ccco1)CCCCC3 the results were rCAG binder -2.5, Myeloid diff 2 inactive, GRIN3A LBD mod -9.5, MPTP inh 3.7 and FAS TE block 14.1.
Screening COc1cc2c(cc1[N+](=O)[O-])-c1ccc([N+](=O)[O-])cc1C2=NNC(N)=S returned Myeloid diff 2 inactive, MPTP inh 2.7 and FAS TE block 5.8.
Cc1ccc(C)c(NC(=O)C2C(c3ccccc3)C2(Cl)Cl)c1 (stereo not drawn) was read as rCAG binder -3.1, Myeloid diff 2 inactive, GRIN3A LBD mod -3.4, MPTP inh 75.7*, FAS TE block 23.5 and Rh123 counter 88.9*.
For O=S1(=O)c2ccc(Br)cc2OC[C@@H](Cc2ccccc2)N1Cc1cn(CCC2OCCCO2)nn1 the results were rCAG binder 3.3.
